Screening data from PubChem.
The list is not random: actives were taken first. Their share in the collection is about 4.5%.
GRIN3A LBD mod – binders of NR3A ligand-binding domain, primary screen, biophysical, differential scanning fluorimetry, uHTS; Tm shift relative to glycine control, % at 25 µM; AID 1259313, 2017; 340,000 tested, 2.5% active; NR3A LBD differential scanning fluorimetry, Tm shift; 0% = protein alone, 100% = glycine-bound protein;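 active means melting temperature shift of at least 10% of the positive control shift, at one fixed dose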
dFosB act – activators of delta FosB homodimer, primary screen, biochemical, fluorescence polarization, TAMRA-CDK5 oligo, single point | Protein FosB (Mus musculus), P13346 | purified delta FosB; percent of positive-control signal above neutral wells | activation, % at 25 µM | 340,000 tested, 0.99% active;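 active means mean activation above about 17%, with every replicate also reaching it, limit read from the data, passing the limit was not always enough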
Target sequence (P13346 whole entry, looked up): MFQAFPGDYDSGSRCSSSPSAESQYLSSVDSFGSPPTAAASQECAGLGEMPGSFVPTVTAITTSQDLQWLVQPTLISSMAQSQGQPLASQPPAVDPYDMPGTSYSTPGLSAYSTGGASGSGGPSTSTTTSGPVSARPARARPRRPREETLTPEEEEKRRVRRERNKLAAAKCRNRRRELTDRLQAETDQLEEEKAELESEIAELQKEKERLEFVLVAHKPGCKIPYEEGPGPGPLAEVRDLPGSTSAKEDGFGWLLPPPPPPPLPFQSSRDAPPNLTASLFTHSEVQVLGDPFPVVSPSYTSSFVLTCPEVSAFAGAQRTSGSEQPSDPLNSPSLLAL
ZTA DNA inh – counter-screen for EBNA-1 inhibitors: inhibitors of Epstein-Barr virus ZTA. P03206. ZTA-DNA binding, fluorescence polarization. inhibition, % at 11 µM. 320,000 tested, 0.15% active. AID 2234; in the data active means inhibition above about 33%
Target sequence (P03206 whole entry, looked up): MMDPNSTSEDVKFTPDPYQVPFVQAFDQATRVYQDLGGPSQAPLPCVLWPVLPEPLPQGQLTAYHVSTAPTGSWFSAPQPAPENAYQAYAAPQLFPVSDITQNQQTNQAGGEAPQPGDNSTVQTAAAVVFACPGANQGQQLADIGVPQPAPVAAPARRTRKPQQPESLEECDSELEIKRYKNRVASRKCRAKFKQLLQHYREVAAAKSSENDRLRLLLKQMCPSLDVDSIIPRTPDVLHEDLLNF
EBNA-1 inhibitor – EBNA-1 DNA-binding inhibitors, primary screen, biochemical, fluorescence polarization; inhibition, % at 14.8 µM; 300,000 tested, 0.34% active; AID 1950, 2009; in the data active means inhibition above about 28%
Rpn11 block – Rpn11 (PSMD14) deubiquitinase inhibitors, primary screen, biochemical, fluorescence polarization, uHTS. human 26S proteasome, Ub4-pepOG fluorescence polarization; 20S core pre-blocked with epoxomicin. AID 588493, 2011. 360,000 tested, 0.59% active. inhibition, % at 20 µM. 26S proteasome non-ATPase regulatory subunit 14 (Homo sapiens), O00487;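 active means inhibition at 20 µM, scaled to each plate's controls, above about 33%, limit read from the data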
TPT1 inh – Candida albicans TPT1 enzyme inhibitors, primary screen, biochemical, fluorescence polarization | tRNA 2'-phosphotransferase TPT1 (Candida albicans SC5314) | 300,000 tested, 0.81% active | recombinant caTPT1, FP RNA substrate dephosphorylation | inhibition, % at 5 µM;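 active means inhibition above the mean of all tested compounds plus 3 SD, set per screening campaign, cut at about 24% in these data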;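 further: plate controls were DMSO alone for no effect and ferristatin control at 100 nM for full effect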
* marks the source's active call; other numbers are inactive results; nt = no result shown.

SMILES	GRIN3A LBD mod	dFosB act	ZTA DNA inh	EBNA-1 inhibitor	Rpn11 block	TPT1 inh
O=C(c1cc(C(=O)NCc2ccccc2)c(=O)n(Cc2ccccc2)c1)c1cc(Cl)ccc1O	13.1*	-11.6	-3.3	5.9	37.2	8.9
CN1CCC(N(C)c2nc(-c3ccc([N+](=O)[O-])cc3)nc3ccccc23)CC1	-3.2	30.1*	nt	nt	-5.0	nt
C=CCn1c(O)c(C(C)=NCCC2=CCCCC2)c(=O)[nH]c1=O	-0.2	-8.1	6.0	-4.7	2.4	-1.8
Cc1ccccc1N1C(=O)CC(=O)NC1=O	2.0	6.4	-13.3	-10.4	4.5	8.4
CC(C)(C)N(NC(=O)c1ccccc1)C(=O)c1ccccc1	1.3	1.8	3.5	-9.7	-10.2	3.2
O=C1c2cccc(N3CCNCC3)c2C2CCCCN12 (stereo unspecified)	nt	nt	nt	nt	-5.6	nt
CCOc1ccc(NC(=O)c2c(C)nn(Cc3ccccc3)c2Cl)cc1	5.4	-3.0	4.5	5.4	1.0	-1.0
NC(Cc1ccc(O)cc1)C(=O)NN=Cc1ccc(N(CCCl)CCCl)cc1 (stereo unspecified)	-2.4	31.9*	nt	nt	3.5	nt
O=C(Nc1ccc(F)cc1)N1Cc2ccccc2-n2nncc2C1	nt	nt	nt	nt	9.9	nt
Cc1c(N=Nc2c(O)n(Cc3ccccc3)c(=O)[nH]c2=O)c(=O)n(-c2ccccc2)n1C	14.8*	-5.6	7.7	-0.3	34.4	5.7
CC12C=CC(=O)CC1CCC1C2CCC2(C)C(O)C(O)CC12 (stereo unspecified)	-0.2	-1.1	nt	nt	-2.3	nt
COC1C(OC(=O)c2ccc(C)[nH]2)C(O)C(Oc2ccc3c(O)c(NC(=O)c4ccc(O)c(CC=C(C)C)c4)c(=O)oc3c2Cl)OC1(C)C (stereo unspecified)	19.9*	-6.1	-0.8	13.7	16.3	-6.1
CN(C)C(=S)SSC(=S)N(C)C	19.3*	0.8	12.9	0.2	6.7	-5.3
NS(=O)(=O)c1ccc(-c2ccc(C=C3C(=O)NC(=S)NC3=O)o2)cc1	nt	nt	10.2	-3.5	nt	36.2*
O=c1c(C=NCCN2CCNCC2)c(O)n(C2CCCCC2)c(=O)n1C1CCCCC1	-2.2	41.3*	5.6	0.2	11.7	0.7
COc1ccc(-c2cc(=NCC(=O)O)c3ccccc3o2)cc1	13.3*	-6.4	-13.0	-2.9	-1.2	-4.3
CCN1CCN(Cc2ccccc2C)CC1	40.3*	4.4	5.1	13.6	0.6	-2.5
O=C1NC(=O)C2(Cc3cc([N+](=O)[O-])ccc3N3CCN(C(=O)c4ccccc4)CC32)C(=O)N1 (stereo unspecified)	2.7	-11.6	-12.7	2.3	3.1	-1.7
COc1ccc(CCNCc2ccc(Br)cc2)cc1OC	1.7	2.9	-17.6	-7.4	1.3	-4.8
CC(C)CCNC(=O)c1cc(C(=O)c2cc(F)ccc2O)cn(CCC(C)C)c1=O	-4.8	-3.1	-4.0	0.0	-4.0	1.9
COC(=O)CCCCC1SCC(NC(=O)c2ccccc2)C1Cl (stereo unspecified)	0.0	-4.7	11.5	-1.6	-15.9	-12.9
COC(=O)C1=C(c2cc3ccccc3s2)C[C@@H]2CC[C@H]1N2C(=O)NCc1ccc(C(F)(F)F)cc1	-5.7	-12.7	-2.2	-1.2	-0.1	-1.3
O=C1NC(=O)N(c2ccccc2)C(=O)/C1=C\c1ccc([N+](=O)[O-])o1	nt	nt	41.5*	-1.8	nt	16.0
O=CC(Cl)P(=O)(N1CCCCC1)N1CCCCC1 (stereo unspecified)	-0.9	0.0	-15.1	-9.1	-1.9	2.7
COc1ccc(-c2cc(=NCCCCCC(=O)O)c3cc(C)ccc3o2)cc1	0.9	-42.6	nt	nt	1.2	nt
SMILES	GRIN3A LBD mod	dFosB act	ZTA DNA inh	EBNA-1 inhibitor	Rpn11 block	TPT1 inh
c1ccc(C2OCCN3CCCCC23)cc1 (stereo unspecified)	10.9*	0.1	4.7	-1.2	-16.3	3.0
Cc1ccccc1-n1c(O)c(C=Nc2ccc(N(C)C)cc2)c(=O)[nH]c1=O	3.1	1.2	172.1*	42.8*	8.1	13.9
Nc1ccc2ccc3cccc[n+]3c2c1	4.6	32.1*	-13.6	1.9	-218.1	-105.8
CCC(C)NC(=O)c1c(N)n(Cc2ccc3c(c2)OCO3)c2nc3ccccc3nc12 (stereo unspecified)	15.0*	-5.3	4.3	3.5	24.8	2.5
Cc1ccc2c(CN3CC=C(c4ccccc4)CC3)cc(=O)oc2c1C	5.4	13.0	-2.4	-3.4	4.3	2.9
O=C(Cc1cccs1)N1CCC2(CC1)OCCO2	0.3	-6.7	-5.5	4.5	6.9	-4.8
CCN(CC)CCCN=Cc1c(O)n(-c2ccccc2F)c(=O)[nH]c1=O	0.8	-5.3	-5.1	7.9	-3.3	0.6
CC1C(c2ccccc2)OCCN1C (stereo unspecified)	11.2*	1.0	nt	nt	-8.7	nt
CC(NC1CCCCC1)C(O)C12CC3CC(CC(C3)C1)C2 (stereo unspecified)	-16.7	-7.3	20.0	-16.1	4.8	1.5
N[C@@H](Cc1ccc(N(CCCl)CCCl)cc1)C(=O)O	-3.5	-8.2	2.9	4.3	17.3	9.2
CCN(CC)CCCN=Cc1c(O)n(-c2cccc(C)c2C)c(=O)[nH]c1=O	10.8*	-4.5	-6.8	-13.8	3.9	4.5
Cc1cc(/C=C2\C(=O)NC(=O)N(c3ccc(F)cc3)C2=O)c(C)n1-c1cccc(C(=O)O)c1	-0.2	-5.3	3.1	-0.4	5.3	11.7
COc1ccc(OC)c(N2C(=O)NC(=O)/C(=C\c3ccc([N+](=O)[O-])s3)C2=O)c1	-6.6	-15.1	-5.7	-8.8	21.0	7.2
C=CCn1c(O)c(C(CC)=Nc2ccc(N(C)C)cc2)c(=O)[nH]c1=O	-2.1	-7.9	137.6*	126.8*	4.7	0.7
NS(=O)(=O)c1ccc(-c2ccc(C=C3C(=O)NC(=O)NC3=O)o2)cc1	1.1	4.7	-14.4	-2.8	6.0	3.3
CCOc1ccc(NC(=O)c2ccc(NC(=O)COC(=O)Cc3ccccc3)cc2)cc1	17.3*	-0.3	7.5	-3.9	1.6	2.1
Cc1nc2cc(-c3ccc(Cl)cc3)nn2c(C)c1CCC(=O)N1CCC2(CC1)OCCO2	-1.1	-5.1	nt	nt	-4.3	nt
C=CCn1c(O)c(C(C)=Nc2cccc(C(F)(F)F)c2)c(=O)[nH]c1=O	12.5*	3.7	6.7	-0.8	0.2	4.1
CCn1c(=O)n(CC(=O)N2CCC3(CC2)OCCO3)c(=O)c2ccccc21	14.0*	-3.2	7.6	0.0	-3.7	-0.2
Cc1ccc(N2C(=O)NC(=O)/C(=C/c3cnn(-c4ccc(C)cc4)c3)C2=O)cc1	-5.5	-8.6	6.0	-9.3	7.2	0.6
